Source: PubChem BioAssay (National Center for Advancing Translational Sciences (NCATS))
PNC assembly inh: inhibitors of perinucleolar compartment assembly; 140,000 tested, 3.1% active; activity change (PNC), negative = inhibition, % at 10 µM; PC3M PTB-GFP, PNC prevalence imaging, 16 h; active compounds read low; AID 2417;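 active means readout at or below -70, meaning at least 70% loss of cells showing the perinucleolar compartment, a nuclear body marking cancer cells; inconclusive means readout between -30 and a set limit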;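 further: plate controls were DMSO wells for no effect and camptothecin positive control wells for full effect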
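PC3M cells stably expressing PTB-GFP, 750–1000 cells/well, treated 16 h at 37 °C with compound (23 nl of library stock), in duplicate. After paraformaldehyde fixation and Hoechst stain, imaged at 20x; PNC prevalence scored by image analysis.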
ALDH1A1 inh: ALDH1A1 (human) enzyme inhibition | P00352 | Purified ALDH1A1, NADH fluorescence, propionaldehyde substrate | Potency, µM (series often up to 75.3 µM), for the others: at the top dose activity, negative = inhibition, most hits filed as inhibitors | 220,000 tested, 7.3% active | AID 1030;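 further: potency means the concentration at half of the fitted maximal effect; plate controls were no enzyme wells and a reference inhibitor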
Target sequence (P00352 whole entry, looked up): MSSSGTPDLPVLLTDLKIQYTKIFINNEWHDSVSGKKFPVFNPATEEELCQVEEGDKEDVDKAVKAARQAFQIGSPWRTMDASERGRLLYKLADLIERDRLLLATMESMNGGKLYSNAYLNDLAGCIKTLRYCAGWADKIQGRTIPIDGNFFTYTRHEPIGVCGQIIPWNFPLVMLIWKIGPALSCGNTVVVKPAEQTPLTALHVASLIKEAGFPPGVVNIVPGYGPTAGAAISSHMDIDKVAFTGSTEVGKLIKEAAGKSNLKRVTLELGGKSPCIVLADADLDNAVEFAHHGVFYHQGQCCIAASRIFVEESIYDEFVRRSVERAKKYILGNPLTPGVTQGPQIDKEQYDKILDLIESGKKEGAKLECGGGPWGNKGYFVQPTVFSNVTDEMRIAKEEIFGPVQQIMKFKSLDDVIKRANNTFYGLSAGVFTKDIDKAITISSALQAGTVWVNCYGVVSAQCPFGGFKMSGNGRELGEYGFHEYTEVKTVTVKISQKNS
HPGD inh: inhibitors of human 15-hydroxyprostaglandin dehydrogenase (HPGD); AID 894; Potency, µM, for the others: at the top dose activity change, negative = inhibition, most hits filed as inhibitors; 150,000 tested, 4.3% active; purified HPGD, NADH fluorescence kinetic, PGE2 substrate; further: potency means the concentration at half of the fitted maximal effect
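20 nM HPGD preincubated 15 min at room temperature with compound in 50 mM Tris-HCl pH 8, 0.01% Tween 20. Started with 1 mM NAD+ and 30 uM prostaglandin E2; NADH fluorescence (360/450 nm) read 5 times over 30-s intervals, last minus first.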
* = called active by the depositor; ? = inconclusive; . = no result shown; ! = repeats disagree; [ ] = dose if it differs, or a comment. Shown are actives, neighbours in structure and some others; about 11% of the full set was active somewhere. Unless noted, the call rests on the fitted dose curve; in most records, active means well fitted inhibition curve with a large enough effect (not every such curve was filed as active); inconclusive means small, poorly fitted or top-dose-only effect, or another doubt; inactive means no such curve, though single readings can be large or run the other way. Unless noted, on the % scale 0 is the no-effect control and ±100 the full control effect.

SMILES | PNC assembly inh | ALDH1A1 inh | HPGD inh
CCOC(=O)c1cc(NC(=O)c2ccco2)ccc1N1CCOCC1 | . | 3% | .
O=C(COc1cccc(Br)c1)NN=C1c2ccccc2-c2ccccc21 | -119* | 0% | -7%
CCOc1cccc(C(=O)NC(=S)Nc2cccnc2)c1 | -3 | ? | -12%
CC(C)(C)NC(=O)CCN(/N=C/c1ccc([N+](=O)[O-])o1)C1=NS(=O)(=O)c2ccccc21 | 51 | 7% | -3%
CCOC(=O)c1ccc(NC(=S)N(CCCN2CCCC2)Cc2cccs2)cc1 | . | 5% | .
O=C(c1ccc(Cl)cc1)c1cnc(-c2ccccc2)s1 | 60 | 20% | -5%
CC(C)c1ccc(NCCC(=O)c2cccs2)cc1 | ? | 2.8µM* | -11%
COc1cccc(-c2cc(C(=O)N3CCN(C(c4ccccc4)c4ccccc4)CC3)no2)c1 | ? | ? | -20%
CC(C)(C)c1ccc(C(=O)CSc2nc3ccccc3c(=O)[nH]2)cc1 | -4 | ? | -15%
NNC(=O)CCC(=O)Nc1ccccc1 | . | 12% | .
COc1cccc(NC(=O)Cn2cc3c(n2)CCCCC3)c1 | -18 | ? | -16%
CC(Cc1ccsc1)NC(=O)CCc1nnc(COc2ccccc2)o1 (configuration not stated) | . | -5% | .
O=C(OCCN1CCOCC1)c1ccc(OCCN2CCOCC2)cc1 | -85* | 16% | -9%
CCCn1c(C)nc2c(NCCN(C)C)nc(C)nc21 | . | 1% | -19%
Cc1ccccc1N=Nc1c(C)[nH]n(C(N)=S)c1=O | -113* | 20µM* | -24%
CCCCn1c(SCC(=O)NCc2ccco2)nnc1-c1ccco1 | 30 | 20µM* | -24%
CCCCC1=CC2=CC(=O)C(C)(OC(=O)CC)C(=O)C2=CN1CCCN(CC)CC (configuration not stated) | . | 3%[13.5 µM] | 1%
O=C1C=CC(=O)c2c(O)c(Cl)c(Cl)c(O)c21 | . | 1.3µM* | ?
COC(=O)C1=C(C(=O)OC)[C@@H]2Nc3ccccc3[C@@]23C[C@@H](C(=O)OC)N(C(=O)CC(C)C)C3=N1 | . | -5%[13.5 µM] | -9%
COC(=O)c1nnn(CC(=O)NC(=O)Nc2cccc(Cl)c2C)c1C(=O)OC | . | 9% | .
CC(C)OC(=O)c1c(NC(=O)CCn2nnc3ccccc32)sc2c1CCCC2 | ? | 25µM* | -27%
COC(=O)C1(C(=O)OC)CC(CO)C(=O)[C@H]1c1ccccc1 (some centres not stated) | . | 16% | -3%
CC(C)(C)CC(C)(C)c1ccc(O)c(C[N+](C)(C)[O-])c1 | . | -9%[13.5 µM] | -15%
CC1=Nn2c(nc3sc4c(c3c2=O)CCCC4)SC1 | 48 | 1% | ?
CCn1c(-c2csc3ccccc23)n[nH]c1=S | ? | ? | -21%
SMILES | PNC assembly inh | ALDH1A1 inh | HPGD inh
O=C(CSc1nc(-c2ccco2)cc(C(F)(F)F)n1)NC1CCCC1 | ? | ? | 14µM*
CC(=O)C1=C(C)NC(=O)NC1c1ccc(Cl)cc1 (configuration not stated) | . | 14% | .
Cc1ccc(C(N)=Nc2ccccc2)cc1 | . | 10%[13.5 µM] | -7%
CCN1C(=O)c2cccc3c(S(=O)(=O)Nc4ccncc4)ccc1c23 | 14 | ? | ?
Cc1ccc(C)c2sc(NC(=O)c3ccc(N4CCCCC4)c([N+](=O)[O-])c3)nc12 | 41 | -1% | -11%
O=C(NNC(=S)NCc1ccccc1)c1ccccc1OC(F)F | ? | -12% | -9%
COc1ccc(C(=O)CSc2nc3ccccc3n2CC(=O)c2ccccc2)cc1 | ? | 25µM* | -5%
CN(C)/C=N/c1sc2c(c1C(N)=O)CCCC2 | . | -8% | .
O=C(NC1CCCC1)c1nc2c(nnn2Cc2cccc(Cl)c2)c(=O)[nH]1 | 9 | -4% | 2.5µM*
CC(=O)OCC(=O)c1ccc2ccn(C(C)=O)c2c1 | -100* | ? | ?
S=c1nc(C2CC2)[nH]c2ccccc12 | -11 | 13µM* | 16µM*
C(=N\Nc1ncnc2sc3c(c12)CCC3)/c1cccs1 | 105 | 8% | -21%
Cc1ccc(C(=O)CSc2ncnc3sc4c(c23)CCC(C)C4)cc1 (configuration not stated) | -119* | -13% | -13%
O=C(c1ccc(-c2nnc(Nc3ccccc3)c3ccccc23)cc1)N1C[C@H]2C[C@H](C1)c1cccc(=O)n1C2 | 22 | 13% | 32µM*
CCc1c(C)sc(NC(=O)CSc2nc3c(c(C(F)(F)F)n2)CCc2ccccc2-3)c1C#N | -29 | 22µM* | 22µM*
COC(=O)CSc1nn(-c2ccc(F)cc2)c(=S)s1 | . | 4% | .
